This passage reports Potency results from PubChem BioAssay (NCATS).

Records with an inconclusive call do not appear. The source made the active and inactive calls. Calls follow the shape of the dose curve; as a rule, active = well fitted cell-killing curve with a large enough effect; inconclusive = small, poorly fitted or top-dose-only effect, or effect the other way; inactive = no such curve, though single readings can be large or run the other way.
Potency is read from the fitted curve at half-maximal effect.

The first assay can be described thus: Quantitative High-Throughput drug screen in 47 multiple myeloma cell lines against the NCATS MIPE library collection: KMS21BM_JCRB cell viability assay (AID 1918974). The settings on record: ATP luminescence, 48 h; viability: at 45.8 µM unless noted. The method, boiled down:
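Inhibition of cell viability is measured here. Each line was plated at 500 cells per well, treated with MIPE 4.0 drugs, kept 48 hours at 37C, then assayed for ATP content by CellTiter-Glo luminescence.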
In the case of `Cc1[nH]nc2ccc(-c3cncc(OC[C@@H](N)Cc4ccccc4)c3)cc12`, the Potency is 0.935 µM (active).

As for `Cn1cc(-c2[nH]c3cc(NC(=O)[C@H](N)C4CCCCC4)cc4c3c2C=NNC4=O)cn1`, the Potency is 0.166 µM (active).

Regarding `CNC(=O)c1ccccc1Nc1nc(Nc2ccc(N3CCOCC3)cc2OC)ncc1Cl`, the Potency was 0.209 µM (active).

Take `CN(C)CC=CC(=O)Nc1cc2c(Nc3ccc(F)c(Cl)c3)ncnc2cc1O[C@H]1CCOC1`: the Potency is 0.166 µM (active).

With `Nc1ncnc2c1c(-c1cnc3[nH]ccc3c1)nn2C1CCCC1`, the Potency is 1.05 µM (active).

As for `COc1ccc2c(c1)CC[C@@H](CN(C)CC(=O)O)[C@H]2c1ccccc1`, the Potency was 5.26 µM (active).

Take `Nc1cc(C(F)(F)F)c(-c2cc(N3CCOCC3)nc(N3CCOCC3)n2)cn1`: the Potency was 0.418 µM (active).

The nature of another assay: Quantitative High-Throughput drug screen in 47 multiple myeloma cell lines against the NCATS MIPE library collection: KMS26_JCRB cell viability assay (AID 1918975). Also: nearly all actives have a fitted effect of over 45% in size. The following applies: KMS26 myeloma cells viability, CellTiter-Glo ATP, 48 h; series mostly up to 45.8 µM. The gist of the method: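 We plated 500 myeloma cells per well, pinned in MIPE 4.0 compounds, and incubated for 48 hours at 37C. ATP was then quantified with CellTiter-Glo, with DMSO and media-only wells defining 100% and 0%.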
(ATP-based viability assays read luminescence as a measure of living cells.)
On to `Nc1ncnc2c1c(-c1cccc(OCc3ccccc3)c1)cn2C1CC(CN2CCCC2)C1` (stereo not given), for which the Potency was 4.69 µM (active).

`COc1cc(C)c(Sc2cnc(NC(=O)c3ccc(CNC(C)C(C)C)cc3)s2)cc1C(=O)N1CCN(C(C)=O)CC1` (stereo not given): the Potency was 14.8 µM (active).

Turning to `C[C@@H]1COC(Nc2ccc3ncnc(Nc4ccc(OCc5nccs5)c(Cl)c4)c3c2)=N1`, the Potency is 20.9 µM (active).

On to `Cc1cc(C(=O)N2CCN(c3cccc(Cl)c3)CC2)n(-c2ccccc2)n1`, for which the Potency was 18.7 µM (active).

`O=C(Cc1ccc(-c2ccc(OCCN3CCOCC3)cc2)cn1)NCc1ccccc1`: the Potency is 0.0833 µM (active).

With `CNC(=O)c1ccccc1Nc1nc(Nc2ccc(N3CCOCC3)cc2OC)ncc1Cl`, the Potency is 0.418 µM (active).

For the compound `O=C(CCCCCCC(=O)Nc1ccc([C@H]2O[C@@H](CSc3nc(-c4ccccc4)c(-c4ccccc4)o3)C[C@@H](c3ccc(CO)cc3)O2)cc1)NO`, the Potency is 23.5 µM (active).

As for `CCS(=O)(=O)c1cccc(-c2cc(C(=O)NC3CCN(C)CC3)c(C)c3[nH]c4ncc(C)cc4c23)c1`, the Potency is 2.96 µM (active).

For the compound `COc1cc2ncnc(Nc3ccc(F)c(Cl)c3)c2cc1NC(=O)C=CCN1CCCCC1`, the Potency was 18.7 µM (active).

On to `C#Cc1cccc(Nc2ncnc3cc(OC)c(OCCCCCCC(=O)NO)cc23)c1`, for which the Potency is 0.105 µM (active).

Turning to `O=c1[nH]nc(Sc2ncc([N+](=O)[O-])s2)n1-c1ccc2c(c1)OCCO2`, the Potency was 1.48 µM (active).

Regarding `CC[C@@]1(O)C(=O)OCc2c1cc1n(c2=O)Cc2cc3cc(O)ccc3nc2-1`, the Potency is 5.26 µM (active).

On to `COc1ccc(-c2cc3c(C)nc(N)nc3n(C3CCC(OCCO)CC3)c2=O)cn1` (stereo not given), for which the Potency was 0.148 µM (active).

For the compound `CN1CCN(c2cc(C(=O)Nc3ccc4c(c3)-c3c(c(C(N)=O)nn3-c3ccc(F)cc3)CC4)c(Cl)cn2)CC1`, the Potency is 10.5 µM (active).

With `Cc1cnc(Nc2ccc(F)cc2Cl)nc1-c1c[nH]c(C(=O)N[C@H](CO)c2cccc(Cl)c2)c1`, the Potency was 20.9 µM (active).

Consider `CN(C)CC=CC(=O)Nc1cc2c(Nc3ccc(F)c(Cl)c3)ncnc2cc1O[C@H]1CCOC1`, for which the Potency is 6.62 µM (active).

Take `NC1(Cc2ccc(Cl)cc2)CCN(c2ncnc3[nH]ccc23)CC1`: the Potency is 6.62 µM (active).

On to `COc1ccc2c(c1)CC[C@@H](CN(C)CC(=O)O)[C@H]2c1ccccc1`, for which the Potency is 1.87 µM (active).

Consider `Nc1cc(C(F)(F)F)c(-c2cc(N3CCOCC3)nc(N3CCOCC3)n2)cn1`, for which the Potency was 2.09 µM (active).

With `COc1cccc2c(NCc3ccccc3)nc(-n3c(N)nc4ccccc43)nc12`, the Potency was 4.69 µM (active).

A short description of another assay: Quantitative High-Throughput drug screen in 47 multiple myeloma cell lines against the NCATS MIPE library collection: MMM1_PLB cell viability assay (AID 1918976). Also: nearly all actives have a fitted effect of over 35% in size. The following applies: MMM1 myeloma cells viability, CellTiter-Glo, 48 h; series mostly up to 45.8 µM. The gist of the method: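 500 cells/well per myeloma line exposed to pinned MIPE 4.0 compounds for 48 h at 37 °C, 5% CO2. Viability read as ATP by CellTiter-Glo luminescence, normalised to DMSO-only (100%) and media-only (0%) wells.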
`Cc1[nH]nc2ccc(-c3cncc(OC[C@@H](N)Cc4ccccc4)c3)cc12`: the Potency was 2.96 µM (active).

Consider `Nc1ncnc2c1c(-c1cccc(OCc3ccccc3)c1)cn2C1CC(CN2CCCC2)C1` (stereo not given), for which the Potency is 1.05 µM (active).

With `COc1cc(C)c(Sc2cnc(NC(=O)c3ccc(CNC(C)C(C)C)cc3)s2)cc1C(=O)N1CCN(C(C)=O)CC1` (stereo not given), the Potency was 4.69 µM (active).

Take `COc1cc2c(Oc3ccc(-c4cnc(Nc5ccc(F)cc5)n(C)c4=O)cc3F)ccnc2cc1OCCCN1CCOCC1`: the Potency was 4.69 µM (active).

Take `COc1cc2c(NC3CCN(C(C)C)CC3)nc(C3CCCCC3)nc2cc1OCCCN1CCCC1`: the Potency was 6.62 µM (active).

On to `Cc1cc(C(=O)N2CCN(c3cccc(Cl)c3)CC2)n(-c2ccccc2)n1`, for which the Potency was 7.43 µM (active).

In the case of `O=C(Cc1ccc(-c2ccc(OCCN3CCOCC3)cc2)cn1)NCc1ccccc1`, the Potency was 14.8 µM (active).

With `Cn1cc(-c2[nH]c3cc(NC(=O)[C@H](N)C4CCCCC4)cc4c3c2C=NNC4=O)cn1`, the Potency was 1.32 µM (active).

Turning to `CNC(=O)c1ccccc1Nc1nc(Nc2ccc(N3CCOCC3)cc2OC)ncc1Cl`, the Potency is 0.526 µM (active).

Regarding `CC(C)c1ccccc1Cc1cc(C(=O)Nc2ccc(S(=O)(=O)c3ccccc3C(C)(C)C)cc2)c(O)c(O)c1O`, the Potency is 18.7 µM (active).

Consider `CCS(=O)(=O)c1cccc(-c2cc(C(=O)NC3CCN(C)CC3)c(C)c3[nH]c4ncc(C)cc4c23)c1`, for which the Potency was 4.18 µM (active).

With `C#Cc1cccc(Nc2ncnc3cc(OC)c(OCCCCCCC(=O)NO)cc23)c1`, the Potency was 0.418 µM (active).

As to `CC=C1NC(=O)[C@H]2CSSCCC=C[C@H](CC(=O)N[C@H](C(C)C)C(=O)N2)OC(=O)[C@H](C(C)C)NC1=O`, the Potency is 0.935 µM (active).

As for `O=c1[nH]nc(Sc2ncc([N+](=O)[O-])s2)n1-c1ccc2c(c1)OCCO2`, the Potency was 2.96 µM (active).

On to `CC[C@@]1(O)C(=O)OCc2c1cc1n(c2=O)Cc2cc3cc(O)ccc3nc2-1`, for which the Potency was 11.8 µM (active).

With `OCc1ccc(-c2ccc(-c3ccc(CO)s3)o2)s1`, the Potency is 3.72 µM (active).

Consider `Cc1cnc(Nc2ccc(F)cc2Cl)nc1-c1c[nH]c(C(=O)N[C@H](CO)c2cccc(Cl)c2)c1`, for which the Potency is 16.6 µM (active).

For the compound `CN(C)CC=CC(=O)Nc1cc2c(Nc3ccc(F)c(Cl)c3)ncnc2cc1O[C@H]1CCOC1`, the Potency was 20.9 µM (active).

For `CC(C)c1cc(C(=O)N2Cc3ccc(CN4CCN(C)CC4)cc3C2)c(O)cc1O`, the Potency is 0.418 µM (active).

With `Nc1ncnc2c1c(-c1cnc3[nH]ccc3c1)nn2C1CCCC1`, the Potency was 0.187 µM (active).

For the compound `NC1(Cc2ccc(Cl)cc2)CCN(c2ncnc3[nH]ccc23)CC1`, the Potency is 0.526 µM (active).

With `Nc1cc(C(F)(F)F)c(-c2cc(N3CCOCC3)nc(N3CCOCC3)n2)cn1`, the Potency was 0.526 µM (active).

On to `COc1cccc2c(NCc3ccccc3)nc(-n3c(N)nc4ccccc43)nc12`, for which the Potency is 5.9 µM (active).
